# Hits are enriched below; roughly 7.1% of the tested compounds scored in any of these assays.
# LASV entry inh – blocks Lassa virus binding or cell entry. Lassa virus pseudotyped entry inhibition, cell-based qHTS. Potency, µM (doses to about 49.2 µM), usual class: inhibitors. AID 720533. 4.1% of 18,000 active
# Marburg entry – blocks Marburg virus binding or cell entry; Marburg virus pseudotype entry/binding inhibition, cell-based; Potency, µM (titrated, usually from 49.2 µM), usual class: inhibitors; 6.5% of 18,000 active
# Hits are given with their value; . = inactive; ? = inconclusive; / = no result shown; ! = repeats disagree; [ ] = dose if it differs, or a comment. Calls follow the shape of the full dose curve; tested in HEK293 cells.
SMILES,LASV entry inh,Marburg entry
COc1cccc2c1[C@@H]1CN(CCCCn3c(=O)[nH]c4c(sc5ncc(-c6ccccc6)nc54)c3=O)C[C@@H]1CO2,.,10µM
COC(=O)Nc1nc2ccc(C(=O)c3ccccc3)cc2[nH]1,.,?
COC(=O)C1=C(C(=O)OC)[C@@H]2N(C)c3ccccc3[C@@]23C[C@@H](C(=O)OC)N(C(=O)NC2CCCC2)C3=N1,.[8.59 µM],?
COc1ccc2c(c1OC)C(=O)OC2C1c2cc3c(cc2CCN1C)OCO3 (configuration not stated),.,.
CCCCCCN1C[C@@H](n2cc(C3CC3)nn2)[C@H](O)C[C@H]1c1ccc(OC)cc1,/,.
C#CCCOC(=O)N1C2=NC3=C(C(=O)N(Cc4ccc5c(c4)OCO5)C3=O)C3N(C)c4ccccc4[C@]23C[C@H]1CO (some centres not stated),/,.[8.59 µM]
Fc1ccc(C(c2ccc(F)cc2)N2CCN(C/C=C\c3ccccc3)CC2)cc1,?,14µM
COc1ccc(/C=C\C(=O)Nc2ccccc2C(=O)O)cc1OC,20µM,39.8µM
COc1ccccc1N1C(=O)[C@@H]2CSCCS(=O)(=O)N2C1=O,.,.
CN(C)CCOC(c1ccccc1)c1ccccc1,?,28µM!
Cc1ccc(O)c2ncccc12,.,.
CCCCCCN1C[C@H](O)[C@@H](n2cc(COC(=O)c3ccccc3)nn2)C[C@H]1c1ccccc1,.,?
Cc1cc(-c2ccccn2)cc(C)c1C=Cc1cncc(-c2nn[nH]n2)c1,.,.
COC(=O)c1ccc(CN2C(=O)[C@@]3(CC(C)=C[C@@H](COc4ccccc4)O3)c3ccccc32)cc1,.[8.59 µM],.[8.59 µM]
COc1cc(C)c(Cc2cnc(N)nc2N)cc1OC,.,.
CC(CCC(=O)OC[C@H]1O[C@H](C#Cc2ccccc2)C=C[C@H]1Oc1ccc(C)cc1)=NOC[C@@H](O)COCc1ccco1,.[8.59 µM],.[8.59 µM]
COC(=O)[C@@H]1[C@@H](c2ccccc2)NC(=O)N(Cc2ccccc2)[C@@H]1C,.[8.59 µM],.[8.59 µM]
CC(C)(C)c1nc(-c2ccccc2)oc1Nc1ccc2ccccc2c1,.[8.59 µM],.[8.59 µM]
Cn1cnnc1Sc1c([N+](=O)[O-])ncn1C,.,.
Cc1ccc2c(-c3ccnc(Nc4cccc(C(F)(F)F)c4)n3)c(-c3ccccc3)nn2n1,/,4µM
COC1=C[C@H](C(=O)NC2CCN(Cc3ccccc3)CC2)[C@H](C)[C@@H](c2ccccc2)CC1=O,.[8.59 µM],.[8.59 µM]
COC(=O)C1=C(C)N(Cc2ccccc2)C(=NCCc2c[nH]c3ccccc23)NC1c1ccc(Br)cc1 (configuration not stated),.[8.59 µM],?
Nc1ncnc2c1ncn2C1OC(CO)C(O)C1O (configuration not stated),.,.
Cn1cc(C(=O)C(=O)N[C@H]2CN3CCC2CC3)c2ccccc21,?,28.2µM!
CCOC(=O)[C@@]1([C@@H](NC(=O)OC)c2ccccc2)CCCC1=O,.[8.59 µM],.[8.59 µM]
SMILES,LASV entry inh,Marburg entry
COC(=O)C1=C[C@@]2(c3ccc(OC)cc3[C@@H](OC)[C@@H]2C)[C@@H]2C=C[C@@H]1C2,.[8.59 µM],.[8.59 µM]
COC(=O)CC=C[C@@H](C)[C@@H](C=NOC[C@@H](O)[C@H]1O[C@@H]2OC(C)(C)O[C@H]2[C@@H]1O)OC,.[8.59 µM],.[8.59 µM]
COP(=O)(OC)[C@@H](O)C(Cl)(Cl)Cl,4µM,.
COC(=O)CC=C1c2ccc3c(c2[C@@H](OC)[C@@H]1C)OCO3,.[8.59 µM],.[8.59 µM]
COc1ccc(S(=O)(=O)N(CCO)c2ccccc2CN(C)CC=Cc2ccc(Cl)cc2)cc1,11.2µM,10µM
CC1(C)O[C@H]2OC([C@H](O)CON3C(=O)c4ccccc4C3=O)[C@H](O)[C@@H]2O1 (some centres not stated),.[8.59 µM],?
CC(=O)O.CC(=O)O.[Cd],7.9µM,2.8µM
CCS(=O)(=O)c1ccc(OC)c(Nc2ncc(-c3cccc(C(C)=O)c3)o2)c1,.,.
C=C1C(=C/C=C2\CCC[C@]3(C)[C@@H]([C@H](C)CCCC(C)C)CC[C@@H]23)C[C@@H](O)C[C@@H]1O,15.8µM,.
COc1cc(NCc2ccc3nc(N)nc(N)c3c2C)cc(OC)c1OC,?,4.5µM
CC1(C)CC[C@]2(C(=O)O)CC[C@]3(C)C(=CCC4[C@@]5(C)CC[C@H](O)C(C)(C)[C@@H]5CC[C@]43C)C2C1 (some centres not stated),?,.
CCCNC(=O)OC[C@H]1O[C@H](CCON=C(C)CCN2CCCCc3nc(C)c(C)cc32)C=C[C@H]1Oc1ccc(OC)cc1,.[8.59 µM],.[8.59 µM]
COc1cc2c(cc1OC)[C@@H]1O[C@](CCCCN3C(=O)c4ccccc4C3=O)(C2)OC2=C1C(=O)CC(C)(C)C2,.[8.59 µM],.[8.59 µM]
Cc1c(N)nc([C@H](CC(N)=O)NC[C@H](N)C(N)=O)nc1C(=O)N[C@H](C(=O)N[C@H](C)[C@@H](O)[C@H](C)C(=O)N[C@H](C(=O)NCCc1nc(-c2nc(C(=O)NCCCCN=C(N)N)cs2)cs1)[C@@H](C)O)[C@@H](O[C@@H]1O[C@@H](CO)[C@@H](O)[C@H](O)[C@@H]1O[C@H]1O[C@H](CO)[C@@H](O)[C@H](OC(N)=O)[C@@H]1O)c1cnc[nH]1,3.2µM,4µM
Nc1ccc2cc3ccc(N)cc3nc2c1,25.1µM,10µM
CNc1ccc2oc(C[C@H]3O[C@]4(CC[C@H]3C)O[C@H]([C@H](C)C(=O)c3ccc[nH]3)[C@H](C)C[C@H]4C)nc2c1C(=O)O,3.55µM,4.47µM
Cc1cccc([C@H]2[C@@H]3C=CCC[C@@]3(C)C(=O)N2Cc2ccccc2)c1,.,.
CCC(=O)c1ccc2c(c1)N(CCCN(C)C)c1ccccc1S2,32µM,22µM
CC(=O)[C@H]1CC[C@H]2[C@@H]3CC[C@@H]4C[C@H](O)CC[C@]4(C)[C@H]3CC[C@]12C,.,.
COc1ccc(O[C@H]2C=C[C@@H](c3ccccc3)O[C@H]2CON=C(C)CCN2CCCCc3nc(C)c(C)cc32)cc1,.[8.59 µM],.[8.59 µM]
CCN1C(=NCc2cccc(C(F)(F)F)c2)NC(c2cccc(F)c2)C(C(=O)OC)=C1C (configuration not stated),.[8.59 µM],.[8.59 µM]
CN(C)CCOC(c1ccccc1)c1ccccc1 (tested in a mixture with another compound),.,.
C=CCCN1C(=O)NC(c2ccccc2)C(C(=O)OC)=C1C (configuration not stated),.[8.59 µM],.[8.59 µM]

# Screens from PubChem.
